The values that follow come from PubChem BioAssay (NCATS).

SMILES strings stand for the structures. Inconclusive results are not listed. The source holds several records for some structures; these can differ, active in one and inactive in another. Active and inactive are the calls of the source. Unless noted, calls come from the whole dose curve.

For experiment [1], the target named is Cytochrome P450 2D6 (Homo sapiens) (UniProt P10635). The experiment is described as follows: Cytochrome P450 family 2 subfamily D member 6 (CYP2D6) small molecule antagonists: luciferase biochemical (cell-free) qHTS assay (AID 1645840; active = well fitted curve in the direction sought with a large enough effect in the repeat runs; an effect the other way counts as inactive or inconclusive; note: nearly all actives have a fitted effect of over 55% in size; note: potency is the fitted concentration of half-maximal effect; for activity change, negative = inhibition: % is set by controls: 0 for no effect and ±100 for the full control effect). The method, boiled down: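 P450-Glo luminescent screen: recombinant CYP2D6 enzyme–proluciferin substrate mix preincubated with compound 10 min at room temperature, then NADPH regeneration added for 1 h at room temperature. Detection reagent added for 20 min; luciferin light read as relative luminescence units.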
Sequence of Cytochrome P450 2D6 (Homo sapiens) (P10635 whole entry, looked up): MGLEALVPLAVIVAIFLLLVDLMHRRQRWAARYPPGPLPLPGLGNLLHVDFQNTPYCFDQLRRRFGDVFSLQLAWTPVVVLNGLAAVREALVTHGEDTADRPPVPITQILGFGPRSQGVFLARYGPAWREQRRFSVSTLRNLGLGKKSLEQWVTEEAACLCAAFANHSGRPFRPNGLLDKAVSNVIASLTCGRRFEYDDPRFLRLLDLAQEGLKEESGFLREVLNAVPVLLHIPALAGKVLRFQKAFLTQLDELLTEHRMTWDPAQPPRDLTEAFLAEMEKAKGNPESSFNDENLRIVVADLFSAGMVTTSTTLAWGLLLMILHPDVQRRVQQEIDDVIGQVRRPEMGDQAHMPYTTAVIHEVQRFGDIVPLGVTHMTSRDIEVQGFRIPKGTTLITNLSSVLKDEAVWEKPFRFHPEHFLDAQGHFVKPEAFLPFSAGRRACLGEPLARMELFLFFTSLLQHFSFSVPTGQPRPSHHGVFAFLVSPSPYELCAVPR
(In general: Quantitative high-throughput screening tests each substance at several concentrations.)

Experiment [2] concerns the target Cytochrome P450 2C9 (Homo sapiens) (UniProt P11712). The experiment is described as follows: Cytochrome P450 family 2 subfamily C member 9 (CYP2C9) small molecule antagonists: luciferase biochemical (cell-free) qHTS assay (AID 1645842; active = well fitted curve in the direction sought with a large enough effect in the repeat runs; an effect the other way counts as inactive or inconclusive; note: nearly all actives have a fitted effect of over 55% in size; note: potency is the fitted concentration of half-maximal effect; for activity change, negative = inhibition: % is set by controls: 0 for no effect and ±100 for the full control effect). In outline:
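Luminescence, after 20 min with luciferin detection reagent, reflected CYP2C9 turnover during a 1 h NADPH-driven reaction at 37C. Enzyme-substrate mix contained 0.4% bovine serum albumin and was preincubated with compound 10 min at room temperature.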

A short description of experiment [3]: Cytotoxicity counterscreen for inhibitors of SARS-CoV-2 cell entry (AID 1645845). Note: nearly all actives have a fitted effect of over 50% in size. The method, boiled down:
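48 h compound treatment (after 1 h preincubation), HEK293-ACE2 cells, 37 C/5% CO2; ATP luminescence endpoint; normalized to cell wells and media blanks.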
(A counterscreen serves to expose hits that act by an unwanted route or on another target.)

A short description of experiment [4]: Primary qHTS to identify inhibitors of SARS-CoV-2 cell entry (AID 1645846). Note: nearly all actives have a fitted effect of over 45% in size. Note: potency is the fitted concentration of half-maximal effect. The following applies: activity change, negative = inhibition: at 57.1 µM (top of the series) unless noted. In outline:
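HEK293 cells stably expressing human ACE2, pre-treated 1 h with compound, then infected with MLV particles pseudotyped with Wuhan-Hu-1 spike (C-terminal 19-aa truncation). Luciferase luminescence after 48 h at 37 °C, normalised to spike PP and bald PP.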

Experiment [5] in a line: A High-Content qHTS Against Drug Library for the Identification of Small Molecules that Inhibit DYT1 Early Onset Primary Dystonia-Associated Cell Pathology (AID 1645839). In outline:
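In this high-content image screen, delE TorsinA mislocalization in inducible Flp-In 293 cells is scored as %pathology, with cell count serving as the counterscreen. Compound exposure lasts 48 h under tetracycline induction in reduced-serum medium.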

The nature of experiment [6]: Primary qHTS for inhibitors of nuclear receptor binding SET domain protein 2 (NSD2) in an isogenic RCH-ACV NSD2 p.E1099K mutant (9B) (AID 1645876; active = well fitted curve in the direction sought with a large enough effect; an effect the other way counts as inactive or inconclusive; note: nearly all actives have a fitted effect of over 70% in size; note: potency is the fitted concentration of half-maximal effect).
Experiment [7] can be described thus: Primary qHTS for inhibitors of nuclear receptor binding SET domain protein 2 (NSD2) in an RCH-ACV wild type WT cells (2C) (AID 1645877; active = well fitted curve in the direction sought with a large enough effect; an effect the other way counts as inactive or inconclusive; note: nearly all actives have a fitted effect of over 70% in size; note: potency is the fitted concentration of half-maximal effect).
Experiment [8] is described as follows: Confirmatory qHTS to identify inhibitors of SARS-CoV-2 cell entry (AID 1645844). Note: nearly all actives have a fitted effect of over 45% in size. Note: potency is the fitted concentration of half-maximal effect. The method, boiled down: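 Luminescence from a luciferase reporter, read 48 hr after pseudotyped-particle addition, gives entry signal, normalised to spike-bearing PP wells and bald PP lacking fusion protein wells. Cells are Expi293F stably expressing human ACE2, compound-pretreated 1 hr.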

Sequence of Cytochrome P450 2C9 (Homo sapiens) (P11712 whole entry, looked up): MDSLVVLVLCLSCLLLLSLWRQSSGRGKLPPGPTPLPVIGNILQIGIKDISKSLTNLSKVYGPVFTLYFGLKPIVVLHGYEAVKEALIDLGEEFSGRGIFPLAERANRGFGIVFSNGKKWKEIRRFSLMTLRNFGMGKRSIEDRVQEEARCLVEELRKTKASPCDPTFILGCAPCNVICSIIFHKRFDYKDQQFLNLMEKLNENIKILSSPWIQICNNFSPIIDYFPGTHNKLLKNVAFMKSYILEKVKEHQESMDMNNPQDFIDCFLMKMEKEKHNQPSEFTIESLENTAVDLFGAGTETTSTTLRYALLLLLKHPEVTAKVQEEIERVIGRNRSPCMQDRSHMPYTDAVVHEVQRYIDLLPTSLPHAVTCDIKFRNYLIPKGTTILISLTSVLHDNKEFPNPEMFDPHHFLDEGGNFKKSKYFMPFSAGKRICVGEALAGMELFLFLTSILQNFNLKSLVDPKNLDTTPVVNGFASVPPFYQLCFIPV

Turning to `CCCCCCCCCCCCOS(=O)(=O)O`, the Potency entry in experiment [1], in experiment [2] and in experiment [3] was “inactive” throughout. In addition, the activity change, negative = inhibition in experiment [4] is -9.15%.
Regarding `CC(C(O)c1ccccc1)N(C)C/C=C/c1ccccc1` (configuration not stated), the result in experiment [5] was inactive. Moreover, in experiment [1], the Potency was 0.0389 µM (active). Moreover, the Potency entry in experiment [3] is “inactive”.
Turning to `CCO[C@H]1O[C@@H]2OC3(C)CC[C@H]4[C@H](C)CC[C@@H]([C@H]1C)[C@@]24OO3`, the call in experiment [5] was inactive. The Potency entry in experiment [1] was “inactive”. Besides, the Potency is 15.5 µM (active) in experiment [2], 2.99 µM (active) in experiment [6] and 3.35 µM (active) in experiment [7].
On to `C[C@]12CC[C@H]3[C@@H](CCC4=CC(=O)CC[C@@]43C)[C@@H]1CC[C@@H]2C(=O)O`, for which the molecule was called inactive in experiment [5]. In addition, the Potency entry in experiment [1], in experiment [2], in experiment [6] and in experiment [7] was “inactive” each time.
As for `CN1CCC(=C2c3ccccc3CCc3sccc32)CC1`, the Potency is 21.5 µM (active) in experiment [8] and 14.1 µM (active) in experiment [4]. The Potency result in experiment [3] was “inactive”.
Take `CC(=O)c1ccc2c(c1)N(CCCN1CCC(CCO)CC1)c1ccccc1S2`: in experiment [8], the Potency is 22.4 µM (active).
As for `O=C1NC2CCCCN2C12CCN(CCCN1c3ccccc3CCc3ccc(Cl)cc31)CC2` (configuration not stated), in experiment [8], the Potency is 15.2 µM (active). Also, the Potency result in experiment [3] is “inactive”.
As for `CC1(C)O[C@@H]2C[C@H]3[C@@H]4C[C@H](F)C5=CC(=O)CC[C@]5(C)[C@H]4[C@@H](O)C[C@]3(C)[C@]2(C(=O)CO)O1`, the Potency entry in experiment [3] was “inactive”.
As for `CN1CCCCC1CCN1c2ccccc2Sc2ccc(S(C)=O)cc21` (configuration not stated), the Potency in experiment [8] was 1.08 µM (active). Besides, in experiment [3], the Potency result is “inactive”.
Take `CCOC(=O)C1=C(C)NC(C)=C(C(=O)OCC)C1c1ccccc1/C=C/C(=O)OC(C)(C)C`: the Potency in experiment [8] was 0.961 µM (active); in experiment [4] it was 25.1 µM (active). Besides, the Potency result in experiment [3] is “inactive”.
In the case of `CC1=CC(=O)c2ccccc2C1=O`, the Potency in experiment [8] was 19.2 µM (active). In addition, the Potency entry in experiment [3] was “inactive”.
On to `COCCOC(=O)C1=C(C)NC(C)=C(C(=O)OC/C=C/c2ccccc2)C1c1cccc([N+](=O)[O-])c1` (configuration not stated), for which, in experiment [8], the Potency was 24.1 µM (active).
As to `Cc1ccc(C(=O)Oc2ccc(C(O)CNC(C)(C)C)cc2OC(=O)c2ccc(C)cc2)cc1` (configuration not stated), the Potency result in experiment [3] was “inactive”.
In the case of `Clc1ccccc1C(c1ccccc1)(c1ccccc1)n1ccnc1`, the Potency in experiment [8] is 24.1 µM (active).
For the molecule `CCCCCCOC(=O)NC(=N)c1ccc(NCc2nc3cc(C(=O)N(CCC(=O)OCC)c4ccccn4)ccc3n2C)cc1`, the Potency in experiment [8] is 10.8 µM (active); in experiment [4], 22.4 µM (active). In addition, the Potency entry in experiment [3] is “inactive”. In addition, the activity change, negative = inhibition in experiment [4] was -62%.
`CC(=O)N[C@H]1[C@H]([C@H](O)[C@H](O)CO)OC(C(=O)O)=C[C@@H]1N=C(N)N`: the Potency entry in experiment [3] was “inactive”.
As for `CN(C(=O)c1c(O)c2ccccc2n(C)c1=O)c1ccccc1`, the Potency entry in experiment [8] and in experiment [3] was “inactive” each time. The activity change, negative = inhibition in experiment [4] is -55.9%.
For `CCCCC(CC)COC(=O)C(C#N)=C(c1ccccc1)c1ccccc1` (configuration not stated), the Potency in experiment [8] was 27.1 µM (active). For the same molecule, the Potency entry in experiment [3] is “inactive”. In addition, in experiment [4], the activity change, negative = inhibition is -96.1%.
In the same order, the values of `CCN(CC)CCOc1ccc(/C(=C(\Cl)c2ccccc2)c2ccccc2)cc1` are 21.5 µM (active), “inactive” and 4.38%.
For `Oc1c(Cl)cc(Cl)cc1Sc1cc(Cl)cc(Cl)c1O`, the figures for the Potency in experiment [8] and in experiment [4] were 2.71 µM (active) and 20 µM (active), respectively.
As for `O=C(CCCN1CCN(c2ccc(F)cc2)CC1)NC1c2ccccc2CSc2ccccc21` (configuration not stated), the Potency in experiment [8] was 1.92 µM (active). In experiment [3], the Potency result was “inactive”.
As for `COC(=O)[C@H]1[C@H]2C[C@@H]3c4[nH]c5cc(OC)ccc5c4CCN3C[C@H]2C[C@@H](OC(=O)/C=C/c2ccc(O)c(OC)c2)[C@@H]1OC`, the Potency in experiment [8] was 30.4 µM (active); in experiment [4] it was 12.6 µM (active). Besides, the Potency result in experiment [3] was “inactive”.
In the case of `CN1CCC(OC(c2ccccc2)c2ccccc2)CC1`, the Potency result in experiment [3] was “inactive”.
On the same count and under the same terms, to `COc1cc(N)c(Cl)cc1C(=O)NC1CCN(Cc2ccccc2)CC1` belongs “inactive”.
`O=c1[nH]c(=O)n([C@H]2C[C@H](O)[C@@H](CO)O2)cc1C(F)(F)F`: the Potency in experiment [8] is 0.0857 µM (active). The Potency result in experiment [3] is “inactive”. Further, the activity change, negative = inhibition in experiment [4] is -93.8%.
For the molecule `CCCCCOc1ccccc1/C(=C\SC)n1ccnc1`, in experiment [8], the Potency was 24.1 µM (active).
On to `COc1ccc(CCN(C)CCCC(C#N)(c2cc(OC)c(OC)c(OC)c2)C(C)C)cc1OC` (configuration not stated), for which the Potency result in experiment [3] was “inactive”.
As for `CC(Oc1c(Cl)cccc1Cl)C1=NCCN1` (configuration not stated), the Potency entry in experiment [3] is “inactive”.
With `O[C@@H](COc1cccc2ncccc12)CN1CCN(C2c3ccccc3[C@@H]3[C@H](c4ccccc42)C3(F)F)CC1` (some centres not stated), the results for the Potency in experiment [8] and in experiment [4] were 19.2 µM (active) and 28.2 µM (active), respectively.
Turning to `O=C(Nc1ccccc1)OCC(CN1CCCCC1)OC(=O)Nc1ccccc1` (configuration not stated), the Potency result in experiment [8] and in experiment [3] was “inactive” each time.
